Laboratory results: PubChem BioAssay

The molecules below were run on XIP peptide (Xip251-270) (assay: compounds binding XIP fragment 251-270 – biochemical, small-molecule microarray, fluorescence 635/667 nm, 0.5 µg/mL protein, primary screen (AID 1183)). Settings: fluorescence 635 nm, higher = more signal.
`O=C1OCCC/C=C\[C@H]2OC34C=CCN(Cc5ccccc5)C(=O)[C@H]3N(CCCCCO)C(=O)[C@@H]4C12` (some centres not stated) showed a composite z-score of -0.6. `CO[C@H]1O[C@H](CO)[C@@H](OC(=O)Nc2ccc(C(F)(F)F)cc2)[C@H](OC(=O)Nc2ccccc2-c2ccccc2)[C@H]1OC(=O)Nc1ccccc1-c1ccccc1` was tested, and the composite z-score was 0.701. For `COCCOC(=O)N1C(=O)[C@@]2(c3cc(C#CCCO)ccc31)[C@H](C(=O)N1CCN(c3ncccn3)CC1)[C@H]1C(=O)O[C@H](c3ccccc3)[C@H](c3ccccc3)N1[C@@H]2c1ccc(O)cc1`, the composite z-score was 0.802. `[N-]=[N+]=NCc1ccccc1[C@H]1OC(c2ccc(OCCCO)cc2)=N[C@@]1(Cc1ccccc1)C(=O)N1CCOCC1` was tested, and the composite z-score was 0.667. In the case of `C=CCC(OC(C)=O)[C@@H]1[C@@H](N(Cc2ccc(-c3ccccc3)cc2)C(=O)c2ccc(C)cc2)c2cc(OCCCO)ccc2N1C(=O)c1ccc2ccccc2c1` (some centres not stated), the composite z-score is reported as -0.354. `CCCCC(O)C1C=CC2C(=O)N(C)C(=O)C2N1Nc1ccccc1` (configuration not stated) gave a composite z-score of 0.0092. `COCCOC(=O)N1C(=O)[C@@]2(c3cc(C#CCC(C(=O)OC)C(=O)OC)ccc31)[C@H](C(=O)N1CCCCCCC1)[C@H]1C(=O)O[C@H](c3ccccc3)[C@H](c3ccccc3)N1[C@@H]2c1ccccc1OCCO` gave a composite z-score of 0.483. For `COC(=O)[C@@]1(Cc2ccccc2)[C@H]2c3cc(C(=O)N4CCCC4)n(Cc4ccc(C(F)(F)F)nc4)c3C[C@H]2CN1C(=O)c1ccccc1`, the composite z-score was 0.723. Molecule `CN1C(=O)[C@]2(CCS(=O)(=O)c3ccccc3)N=C(c3ccc(OCCCO)cc3)O[C@@H]2c2ccccc21` has a composite z-score of 0.897. `C=CCC(OC(C)=O)[C@@H]1[C@@H](N(Cc2cccc3ccccc23)C(=O)c2cccc3ccccc23)c2cc(OCCCO)ccc2N1C(=O)Cc1ccc2ccccc2c1` (some centres not stated) was tested, and the composite z-score was -0.716. Molecule `CCCCNC(=O)c1ccc(C#C[Si](C)(C)C)c(OC(C)=O)c1` has a composite z-score of -0.351. `CCOC(=O)C1=CC[C@@H](c2ccccc2Cl)N(S(=O)(=O)c2ccc(C)cc2)[C@H]1c1cccc(OC)c1` was tested, and the composite z-score was 0.246. In the case of `Cc1ccc(F)cc1S(=O)(=O)N[C@@H]1CCN(Cc2ccc3c(c2)OCO3)C1`, the composite z-score is reported as 0.321. `C#CCN(C/C=C/c1ccccc1)[C@H](CO[Si](C)(C)C(C)(C)C)c1ccccc1` gave a composite z-score of 0.0247. `N[C@@H](Cc1ccccc1)Cn1cc(C2(O)CCCCC2)nn1` was tested, and the composite z-score was 0.0069. Molecule `COCCOC(=O)N1C(=O)[C@@]2(c3cc(C#CCC(C(=O)OC)C(=O)OC)ccc31)[C@H](c1ccc(OCCO)cc1)N1[C@H](c3ccccc3)[C@H](c3ccccc3)OC(=O)[C@H]1[C@@H]2C(=O)N1CCCCCCC1` has a composite z-score of 0.523. In the case of `COc1ccc(NC(=O)O[C@H]2[C@H](OC(=O)Nc3ccc4c(c3)OCO4)[C@H](OC(=O)Nc3ccc4c(c3)OCO4)[C@@H](OC)O[C@@H]2CO)cc1`, the composite z-score is reported as 0.866. With `COc1ccc(NN2C(C(O)c3cc(C(F)(F)F)cc(C(F)(F)F)c3)C=CC3C(=O)N(C4CCCCC4)C(=O)C32)cc1` (configuration not stated) the composite z-score was 0.752. For `COCCOC(=O)N1C(=O)[C@@]2(c3cc(C#Cc4ccc(OC)cc4)ccc31)[C@H](C(=O)Nc1nc3ccccc3s1)[C@H]1C(=O)O[C@H](c3ccccc3)[C@H](c3ccccc3)N1[C@@H]2c1ccccc1OCCO`, the composite z-score was 0.594. In the case of `C=C(COC)/C(=C/C[C@H](OC(=O)c1ccncc1)c1ccc(OCCO)cc1)c1cc(C(=O)OC)ccc1OC`, the composite z-score is reported as 0.667. `COc1ccc([Si](C)(C)[C@H]2[C@H](CCO)O[C@@]3(C(=O)N(Cc4ccccc4)c4ccc(N(C=O)c5ccccc5)cc43)[C@@H]2C)cc1` gave a composite z-score of 0.571. Work on `C=CC[C@]1(C(=O)OC)N=C(c2ccc(OCCCO)cc2)O[C@H]1c1ccccc1N=[N+]=[N-]` yielded a composite z-score of 0.867. In the case of `COc1ccccc1CN1C(=O)c2ccccc2[C@](Cc2ccccc2I)(C(=O)NCCCN(C)C)[C@@H]1c1ccc(CO)cc1`, the composite z-score is reported as 0.808. Molecule `CC1CC/C=C\[C@H]2OC34C=CCN(c5ccc(Cl)cc5)C(=O)[C@H]3N(CCCO)C(=O)[C@]4(C)C2C(=O)O1` (some centres not stated) has a composite z-score of 0.861. `CC[C@H](C)C(=O)O[C@H]1CC[C@]2(C)C3=C(CCC2C1(C)C)[C@]1(C)CC[C@H]([C@H](C)CCCC(C)C)[C@@]1(C)CC3` (some centres not stated) was tested, and the composite z-score was -0.273. Work on `CCOC(=O)C[C@H]1[C@H](OC(=O)c2cc3ccccc3oc2=O)[C@@H](NC(=O)C2CCCCC2)c2cc(OCCCO)ccc2N1C(=O)Cc1ccc(OC)cc1` yielded a composite z-score of 0.0439. With `CC(C)C(=C=CC[C@@H](O)c1cccc(OCCO)c1)CCO` the composite z-score was 0.42.
